Measured values published in PubChem BioAssay AID1241 (SRMLSC, 2008).
Out of some 1,200 compounds screened, about 840 (70%) were called active. How the calls were made is not given here. So high a share suggests a set chosen from earlier hits. The list is a sample of the results. Entries with a potency or affinity are not part of this list.

Assay: compounds inducing NF-kB luciferase expression – cell-based, SH-SY5Y, dose response (AID 1241)
Settings: SH-SY5Y NF-kB promoter luciferase reporter; series mostly up to 30 µM; fold induction over control: at the top concentration

Fold induction over control, inactive:
CC1=C/C(=N\OS(=O)(=O)c2ccccc2)C(C)=CC1=O 0.31
Cn1c(-c2ccc(Br)o2)nc2cc(Br)ccc21 9.61
Clc1ccccc1-c1nnc(-c2cccs2)o1 9.9
O=C(Nc1nccs1)c1sc2ccccc2c1Cl 11.4 [at 15 µM]
CCCCCCOc1ccc(/C(N)=N/O)cc1 11.4
CCCCCCOc1ccc(OC(=O)c2ccncc2)cc1 5.72
N#Cc1c(NCCO)nc(NCc2ccccc2)c2c1CCN(Cc1ccccc1)C2 0.9
CCC(=O)Nc1cccc(C(=O)/C=C/c2ccccc2)c1 9 [at 15 µM]
Cc1ccccc1NC(=O)/C=C/c1ccc([N+](=O)[O-])s1 5.73 [at 15 µM]
Cc1ccc(NC(=O)/C=C/c2cccs2)c([N+](=O)[O-])c1 10.2
Cc1nn(Cc2ccccc2)c(Cl)c1/C=C/C(=O)OCC(=O)N1CCCC1=O 1.01
Cc1cccc(NC(=O)c2csnn2)n1 1.22
COc1ccc(OCCOC(=O)c2[nH]c(C)c(C(C)=O)c2C)cc1 0.69
Cc1ccc(Nc2nc(N)nc(CSc3ncccn3)n2)cc1 8.11
Cc1cc(N2CCOCC2)ccc1/C=C1/SC(=O)NC1=O 3.2
Cc1ccc(/C=N/N=C/c2ccc(C)s2)s1 16.3
CCOC(=O)c1ccc(NC(=O)N2CCc3ccccc32)cc1 9.88
CCCCNC(=O)c1cc(-c2ccc(F)cc2)on1 20.1
COc1ccc2c(=O)c(-c3ccccc3)coc2c1 9.03
CN(C)c1ccc(C(=S)NCc2ccco2)cc1 4.68
Cc1nnc(SCC(=O)Nc2nsc(-c3ccc(C(C)(C)C)cc3)n2)s1 10.8
COc1ccc(C2=NN3C(C2)c2ccccc2OC32C(=O)N(C)c3ccccc32)cc1 (stereo not drawn) 8.01
CC(=O)c1cc(N2CCOCC2)ccc1[N+](=O)[O-] 1.03
O=C(O)/C=C\C(=O)Nc1ccccc1C#Cc1ccccc1 1.8
CC(C)c1cc(C(=O)Nc2cc(Br)ccc2O)no1 2.7
CCc1cc(C(=O)Nc2ccc(C)cc2Br)cs1 7.97
CC(C)Cc1cc(C(=O)Nc2cc(Br)ccc2O)no1 2.37
O=C(CC(SCc1ccco1)c1ccc(O)cc1)c1cccs1 (stereo not drawn) 11.4
Cc1ccc(C(=O)COC(=O)c2ccc(O)cc2)cc1 10.9
O=C(CCC(=O)c1cccs1)c1cccs1 10.6
Cc1ccc(C)c(OCC(=O)O/N=C(\N)c2ccccn2)c1 5.69
CC(C)c1ccc(/C=N/NC(=O)c2c(Cl)cnn2C)cc1 9.29
CC(=O)c1sc(NC(=O)c2cccc(C)c2)nc1C 10.6
O=C(Nc1cccnc1)c1cc(-c2ccc3c(c2)OCO3)on1 12 [at 15 µM]
O=c1c2c(nc3cc(-c4ccccc4)[nH]n13)CCS2 3.49
Cc1ccc(CN2CN(S(=O)(=O)c3cccs3)c3nc4ccccc4nc32)cc1 1.19
Nc1c(C(=O)C2CC2)sc2nc3c(cc12)CCC3 10.5
CCOC(=O)c1sc2nc3c(cc2c1N)COC(C)(C)C3 11
O=C(Nc1ccc(Cl)cn1)c1ccc([N+](=O)[O-])o1 12.4
COc1ccc(NC(=O)c2cc3ccccc3o2)cc1 11.5
Cc1cccc(NC(=O)c2cc3ccccc3o2)c1 11.9
O=C(Nc1cccc(Br)c1)c1cc2ccccc2o1 10.1
COc1ccc2oc(=N)c(C(=O)Nc3ccccc3)cc2c1 12.7
CCN1C/C(=C/c2ccc(N3CCOCC3)cc2)C(=O)/C(=C/c2ccc(N3CCOCC3)cc2)C1 13 [at 15 µM]
Cc1ccc(NC(=O)/C(C#N)=C(\N)C(Cl)(Cl)Cl)nc1 5.72 [at 7.5 µM]
N/C(=N\OC(=O)COc1ccc(Cl)cc1Br)c1ccncc1 9.84
CN1CCN(CC(=O)Nc2ccccc2[N+](=O)[O-])CC1 1.19
COc1ccccc1/C=N\Nc1cn[nH]c(=O)c1Cl 1.17
